ChEMBL document CHEMBL1961873, “Compounds: GSK PKIS; Assays: Nanosyn kinase panel” (2012)
Where “and” joins values, the source holds several entries; their conditions need not be identical. Equal values may be shown once.

What was measured:
[1] = target: Protein kinase C gamma type (Homo sapiens) (UniProt P05129); conditions: at 1 µM;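 also: each value is an averaged percent inhibition of the enzyme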
[2] = target: T1, Protein kinase C iota type (Homo sapiens) (UniProt P41743); conditions: at 0.1 µM
T1 sequence (whole entry): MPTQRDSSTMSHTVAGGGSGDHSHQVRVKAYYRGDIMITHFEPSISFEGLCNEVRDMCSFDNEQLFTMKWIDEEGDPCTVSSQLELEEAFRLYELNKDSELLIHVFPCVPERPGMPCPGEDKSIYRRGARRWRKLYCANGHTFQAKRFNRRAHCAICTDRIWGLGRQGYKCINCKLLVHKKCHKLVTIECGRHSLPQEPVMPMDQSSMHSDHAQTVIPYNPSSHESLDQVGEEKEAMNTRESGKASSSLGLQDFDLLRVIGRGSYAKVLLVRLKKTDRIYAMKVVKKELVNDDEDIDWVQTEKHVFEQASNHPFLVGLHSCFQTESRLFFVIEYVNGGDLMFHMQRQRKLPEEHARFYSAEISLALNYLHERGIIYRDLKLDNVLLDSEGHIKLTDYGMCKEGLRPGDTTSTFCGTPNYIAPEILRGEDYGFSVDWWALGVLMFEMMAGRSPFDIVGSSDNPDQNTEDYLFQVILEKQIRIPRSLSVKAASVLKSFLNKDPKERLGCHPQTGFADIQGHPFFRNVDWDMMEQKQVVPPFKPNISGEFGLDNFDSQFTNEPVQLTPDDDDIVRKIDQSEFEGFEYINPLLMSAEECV

[3] = target: T1, Protein kinase C iota type (Homo sapiens); conditions: at 1 µM
[4] = target: Protein kinase C theta type (Homo sapiens) (UniProt Q04759); conditions: at 0.1 µM
[5] = target: Protein kinase C theta type (Homo sapiens) (UniProt Q04759); conditions: at 1 µM
[6] = target: Protein kinase C beta type (Homo sapiens) (UniProt P05771); conditions: at 0.1 µM
[7] = target: Protein kinase C beta type (Homo sapiens) (UniProt P05771); conditions: at 1 µM
[8] = target: T2, Serine/threonine-protein kinase D1 (Homo sapiens) (UniProt Q15139); conditions: at 0.1 µM
T2 sequence (whole entry): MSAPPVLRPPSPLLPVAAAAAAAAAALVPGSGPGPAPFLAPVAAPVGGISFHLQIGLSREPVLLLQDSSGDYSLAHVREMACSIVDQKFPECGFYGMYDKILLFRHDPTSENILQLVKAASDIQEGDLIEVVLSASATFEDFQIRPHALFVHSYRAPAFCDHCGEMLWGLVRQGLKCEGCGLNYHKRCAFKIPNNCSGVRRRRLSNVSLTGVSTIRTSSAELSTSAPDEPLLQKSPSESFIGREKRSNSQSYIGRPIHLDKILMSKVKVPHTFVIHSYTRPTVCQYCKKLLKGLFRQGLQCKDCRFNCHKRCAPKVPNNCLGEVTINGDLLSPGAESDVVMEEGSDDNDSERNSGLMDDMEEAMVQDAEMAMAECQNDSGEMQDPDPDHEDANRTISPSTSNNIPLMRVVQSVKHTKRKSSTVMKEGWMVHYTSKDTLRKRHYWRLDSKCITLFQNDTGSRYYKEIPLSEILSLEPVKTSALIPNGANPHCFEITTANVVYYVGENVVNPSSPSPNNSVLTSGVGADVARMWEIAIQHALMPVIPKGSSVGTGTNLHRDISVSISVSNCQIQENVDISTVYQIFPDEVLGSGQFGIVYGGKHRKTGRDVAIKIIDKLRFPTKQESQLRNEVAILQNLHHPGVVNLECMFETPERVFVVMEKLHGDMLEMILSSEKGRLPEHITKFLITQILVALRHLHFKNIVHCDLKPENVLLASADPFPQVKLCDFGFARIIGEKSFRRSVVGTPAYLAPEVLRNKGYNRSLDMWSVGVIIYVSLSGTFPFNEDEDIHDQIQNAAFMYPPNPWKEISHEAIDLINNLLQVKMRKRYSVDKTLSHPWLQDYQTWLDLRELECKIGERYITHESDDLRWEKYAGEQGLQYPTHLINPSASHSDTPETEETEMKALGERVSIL

[9] = target: T2, Serine/threonine-protein kinase D1 (Homo sapiens); conditions: at 1 µM
[10] = target: T3, Serine/threonine-protein kinase D2 (Homo sapiens) (UniProt Q9BZL6); conditions: at 0.1 µM;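 also: reported percent inhibition values are means, part of the GSK PKIS kinase panel screen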
T3 sequence (whole entry): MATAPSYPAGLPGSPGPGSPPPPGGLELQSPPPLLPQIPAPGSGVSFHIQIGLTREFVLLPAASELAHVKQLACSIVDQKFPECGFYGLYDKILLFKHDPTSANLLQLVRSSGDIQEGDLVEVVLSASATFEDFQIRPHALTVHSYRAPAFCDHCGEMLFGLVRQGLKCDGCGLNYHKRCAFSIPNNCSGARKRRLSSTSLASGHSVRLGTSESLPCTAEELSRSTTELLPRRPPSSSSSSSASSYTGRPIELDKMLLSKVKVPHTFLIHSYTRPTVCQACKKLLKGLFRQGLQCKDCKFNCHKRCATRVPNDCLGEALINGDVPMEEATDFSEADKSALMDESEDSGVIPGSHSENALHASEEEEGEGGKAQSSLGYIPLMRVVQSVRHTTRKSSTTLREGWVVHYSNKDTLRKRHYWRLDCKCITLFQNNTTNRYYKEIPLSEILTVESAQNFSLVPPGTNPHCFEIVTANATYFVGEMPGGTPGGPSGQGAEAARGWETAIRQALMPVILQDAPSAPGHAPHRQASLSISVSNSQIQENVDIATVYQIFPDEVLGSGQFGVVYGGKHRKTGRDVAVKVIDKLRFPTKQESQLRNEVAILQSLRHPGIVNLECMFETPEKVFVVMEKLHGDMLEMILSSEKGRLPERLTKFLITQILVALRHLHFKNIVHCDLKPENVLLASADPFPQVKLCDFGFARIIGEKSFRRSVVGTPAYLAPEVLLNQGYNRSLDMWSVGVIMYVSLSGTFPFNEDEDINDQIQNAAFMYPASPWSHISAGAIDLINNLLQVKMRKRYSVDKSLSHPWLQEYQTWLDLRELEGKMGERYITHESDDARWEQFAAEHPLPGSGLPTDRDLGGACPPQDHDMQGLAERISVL

Chain of Protein kinase C beta type (Homo sapiens) (P05771 2-671 limits assumed): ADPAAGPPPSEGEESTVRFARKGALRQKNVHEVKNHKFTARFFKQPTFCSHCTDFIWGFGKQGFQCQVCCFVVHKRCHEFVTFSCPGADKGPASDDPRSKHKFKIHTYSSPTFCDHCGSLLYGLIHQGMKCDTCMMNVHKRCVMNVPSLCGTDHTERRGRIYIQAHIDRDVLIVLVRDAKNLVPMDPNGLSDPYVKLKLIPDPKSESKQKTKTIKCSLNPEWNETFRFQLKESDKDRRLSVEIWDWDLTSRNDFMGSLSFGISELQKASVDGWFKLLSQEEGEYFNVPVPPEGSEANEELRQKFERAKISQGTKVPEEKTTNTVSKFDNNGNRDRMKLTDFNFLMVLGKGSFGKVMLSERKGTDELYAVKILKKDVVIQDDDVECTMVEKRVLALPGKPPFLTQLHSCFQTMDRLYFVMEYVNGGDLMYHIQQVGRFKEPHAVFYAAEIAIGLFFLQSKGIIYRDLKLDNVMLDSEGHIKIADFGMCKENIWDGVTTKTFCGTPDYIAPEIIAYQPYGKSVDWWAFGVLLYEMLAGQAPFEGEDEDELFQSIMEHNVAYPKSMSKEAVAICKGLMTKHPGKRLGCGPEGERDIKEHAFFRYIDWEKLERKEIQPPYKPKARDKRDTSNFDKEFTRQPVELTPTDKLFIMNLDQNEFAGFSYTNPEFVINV
Chain of Protein kinase C theta type (Homo sapiens) (Q04759 whole entry, looked up): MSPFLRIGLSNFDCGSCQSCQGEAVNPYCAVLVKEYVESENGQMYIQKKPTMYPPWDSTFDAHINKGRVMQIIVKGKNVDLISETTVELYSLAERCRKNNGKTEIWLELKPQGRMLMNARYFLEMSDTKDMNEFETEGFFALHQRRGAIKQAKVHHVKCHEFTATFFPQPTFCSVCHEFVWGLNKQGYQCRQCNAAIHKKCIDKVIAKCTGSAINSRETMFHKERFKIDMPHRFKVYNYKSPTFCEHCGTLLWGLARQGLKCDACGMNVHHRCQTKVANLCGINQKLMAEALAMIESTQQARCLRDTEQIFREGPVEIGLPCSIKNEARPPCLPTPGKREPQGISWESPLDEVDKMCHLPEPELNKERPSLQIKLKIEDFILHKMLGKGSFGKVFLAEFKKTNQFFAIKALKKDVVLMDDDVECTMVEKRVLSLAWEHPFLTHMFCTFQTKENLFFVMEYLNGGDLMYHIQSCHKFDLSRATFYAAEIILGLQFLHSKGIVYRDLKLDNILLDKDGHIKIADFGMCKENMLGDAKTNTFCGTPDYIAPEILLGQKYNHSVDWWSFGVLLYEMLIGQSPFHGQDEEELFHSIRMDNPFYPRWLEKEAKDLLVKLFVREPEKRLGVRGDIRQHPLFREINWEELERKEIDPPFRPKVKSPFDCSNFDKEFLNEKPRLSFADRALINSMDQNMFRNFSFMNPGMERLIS

SMILES | inhibition [1] | inhibition [2] | inhibition [3] | inhibition [4] | inhibition [5] | inhibition [6] | inhibition [7] | inhibition [8] | inhibition [9] | inhibition [10]
N#Cc1cccc(Nc2ncc(-c3ccccc3)o2)c1 | 5.3% | 0.25% | 0.06% | 1.33% | 3.57% | 0.6% | 1.2% | 5.32% | 2.44% | 1.97%
Cc1c2ccc(N(C)c3ccnc(Nc4cccc(S(N)(=O)=O)c4)n3)cc2nn1C | 6.91% | 1.66% | 2.75% | 1.34% | 2.51% | 1.36% | 2.7% | -0.64% | 2.68% | 1.1%
COc1cc(Nc2ncc(-c3ccccc3)o2)cc(OC)c1 | 2.55% | 2.88% | 3.11% | 2.43% | 3.38% | 0.78% | 2.17% | 4.12% | 5.16% | 3.39%
N#Cc1ccc2c(-c3ccnc(NC4CC4)n3)c(-c3ccc(F)cc3)nn2c1 | 1.83% | 0.18% | 0.6% | 1.35% | 1.42% | 1.33% | 4.8% | 5.97% | 40% | 5.96%
COc1ccc2ncn(-c3cc(O[C@H](C)c4ccccc4C(F)(F)F)c(C(N)=O)s3)c2c1 | 3.02% | -1.03% | -0.45% | -0.16% | -0.58% | -0.24% | 0.08% | -0.46% | 0.62% | 2.18%
CN1CCC(C(=O)Nc2n[nH]c3nc(-c4ccc(O)cc4)c(Br)cc23)CC1 | 7.76% and 8.57% | 3.63% and -0.08% | 8.06% and 5.91% | 2.17% and 0.5% | 7.83% and 2.97% | 6.51% and 5.4% | 30.5% and 31.2% | 1.71% and 3.32% | 5.76% and 5.75% | 1.9% and 3.95%
O=C(O[C@H]1CN[C@H](C#Cc2cc3ncnc(Nc4ccc(OCc5cccc(F)c5)c(Cl)c4)c3s2)C1)N1CCOCC1 | 5.45% | 1.77% | 0.9% | 3.84% | 5.14% | 2.11% | 1.21% | 4.61% | 6.86% | 6.18%
CN(c1ccc(NC(=O)NCCN2CCOCC2)cc1)c1ccnc(Nc2ccc(CS(C)(=O)=O)cc2)n1 | 4.99% | 2.77% | 2.1% | 2.63% | 3.43% | 0.67% | -0.33% | 2.05% | 1.78% | 2%
Nc1nonc1-c1nc2cnccc2n1C1CC1 | 16.4% and 14.8% | 1.95% and 3.2% | 14.8% and 15.6% | 8.24% and 7.85% | 38.7% and 40.1% | 7.25% and 6.7% | 31.2% and 31.3% | 4% and 0.29% | 22.3% and 23.2% | 4% and 0.3%
COC(=O)Nc1nc2ccc(Oc3ccc(NC(=O)Nc4cc(C(F)(F)F)ccc4F)cc3)cc2s1 | 0.59% | -0.25% | 0.66% | -0.27% | -1.1% | -0.19% | -0.04% | 0.06% | 0.84% | -0.61%
Nc1ncnc2occ(-c3ccc(NC(=O)Nc4cc(C(F)(F)F)ccc4F)cc3)c12 | 4.25% and -2.46% | 1.22% and 0.26% | 2.9% and 0.4% | 0.8% and -1.06% | -0.69% and -1.44% | 0.86% and -0.64% | 1.67% and 0.08% | 1.55% and -2.08% | 2.08% and -1.19% | 1.19% and -0.28%
COc1cccc(-n2ncc3c(N/N=C/c4ccc(C(=O)NCCN(C)C)cc4)ncnc32)c1 | 4.05% | 2.38% | 10.3% | 1.61% | 1.46% | 1.88% | 17.7% | 2.09% | 7.26% | 2.5%
O=C(O[C@H]1CN[C@H](C#Cc2cc3ncnc(Nc4ccc5c(ccn5Cc5cc(F)ccc5F)c4)c3s2)C1)N1CCOCC1 | 3.05% | 2.82% | 3.06% | 1.84% | 0.91% | 1.75% | 0.99% | 3.66% | 6.58% | 4.5%
CCN1CCC(C(=O)Nc2n[nH]c3nnc(-c4cccc(F)c4F)cc23)CC1 | -0.22% | -0.71% | -1.05% | 0.26% | -1.11% | 0.39% | 0.87% | -0.1% | -0.6% | 0.26%
Cc1nnc(-c2cccc(-c3ccc(C(=O)NCC4CC4)cc3)c2)o1 | 5.25% | 2.19% | 1.94% | 3.27% | 5.18% | 1.13% | 2.65% | 4.9% | 9.11% | 5.08%
O=C(O[C@H]1CN[C@H](C#Cc2cc3ncnc(Nc4ccc5c(cnn5Cc5ccccc5)c4)c3s2)C1)N1CCOCC1 | 1.11% | -1.84% | -0.97% | -0.32% | -1.1% | -0.16% | -0.06% | 2.57% | 1.38% | 1.01%
